Results published in the supplement of paper PMC4466140.

The binders below were run against AgAbp1 (assay: SPOT peptide array binding signal intensity (averaged, normalized) (arbitrary units (background-subtracted, floor 0; scale differs between SH3 domains)); higher = stronger binding of the SH3 domain to the peptide).
How it was run: (§1)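 Cellulose membranes carried synthetic 15-mer peptides with cysteines swapped for serines. These were incubated overnight at 4°C with 10 μg/ml of GST-fused SH3 domains from four yeast species in TBS-based blocking buffer. Binding signal, detected with anti-GST antibody and quantified in Genespotter, is the normalized, background-subtracted spot intensity averaged over replicates, in arbitrary units specific to each domain.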

| Binder | SPOT peptide array binding signal intensity |
| --- | --- |
| APPPPPRRATPEKKP | 79 |

These binders were tested against AgBbc1 in the same assay as above.
How it was run: as §1

| Binder | SPOT peptide array binding signal intensity |
| --- | --- |
| APPPPPRRATPEKKP | 202 |

These binders were tested against AgBem1-D1 in the same assay as above.
How it was run: as §1

| Binder | SPOT peptide array binding signal intensity |
| --- | --- |
| APPPPPRRATPEKKP | 24.5 |

What follows are binders tested against AgBzz1-D1 in the same assay as above.
How it was run: as §1

| Binder | SPOT peptide array binding signal intensity |
| --- | --- |
| APPPPPRRATPEKKP | 84 |

These binders were tested against AgBzz1-D2 in the same assay as above.
How it was run: as §1

| Binder | SPOT peptide array binding signal intensity |
| --- | --- |
| APPPPPRRATPEKKP | 29.5 |

The binders below were run against AgCyk3 in the same assay as above.
How it was run: as §1

| Binder | SPOT peptide array binding signal intensity |
| --- | --- |
| APPPPPRRATPEKKP | ≤ 0 |

Each binder was assayed against AgFus1 in the same assay as above.
How it was run: as §1

| Binder | SPOT peptide array binding signal intensity |
| --- | --- |
| APPPPPRRATPEKKP | ≤ 0 |

The binders below were run against AgHof1 in the same assay as above.
How it was run: as §1

| Binder | SPOT peptide array binding signal intensity |
| --- | --- |
| APPPPPRRATPEKKP | 0.75 |

What follows are binders tested against AgHse1 in the same assay as above.
How it was run: as §1

| Binder | SPOT peptide array binding signal intensity |
| --- | --- |
| APPPPPRRATPEKKP | 17 |

What follows are binders tested against AgLsb1 in the same assay as above.
How it was run: as §1

| Binder | SPOT peptide array binding signal intensity |
| --- | --- |
| APPPPPRRATPEKKP | 17.5 |

These binders were tested against AgLsb4 in the same assay as above.
How it was run: as §1

| Binder | SPOT peptide array binding signal intensity |
| --- | --- |
| APPPPPRRATPEKKP | 192 |

These binders were tested against AgMyo5 in the same assay as above.
How it was run: as §1

| Binder | SPOT peptide array binding signal intensity |
| --- | --- |
| APPPPPRRATPEKKP | 4 |

These binders were tested against AgNbp2 in the same assay as above.
How it was run: as §1

| Binder | SPOT peptide array binding signal intensity |
| --- | --- |
| APPPPPRRATPEKKP | ≤ 0 |

The binders below were run against AgRvs167 in the same assay as above.
How it was run: as §1

| Binder | SPOT peptide array binding signal intensity |
| --- | --- |
| APPPPPRRATPEKKP | 209 |

What follows are binders tested against AgSho1 in the same assay as above.
How it was run: as §1

| Binder | SPOT peptide array binding signal intensity |
| --- | --- |
| APPPPPRRATPEKKP | 1.5 |

These binders were tested against AgSla1-D1-D2 in the same assay as above.
How it was run: as §1

| Binder | SPOT peptide array binding signal intensity |
| --- | --- |
| APPPPPRRATPEKKP | ≤ 0 |

Each binder was assayed against AgSla1-D3 in the same assay as above.
How it was run: as §1

| Binder | SPOT peptide array binding signal intensity |
| --- | --- |
| APPPPPRRATPEKKP | 1.5 |

Each binder was assayed against CaAbp1-D1 in the same assay as above.
How it was run: as §1

| Binder | SPOT peptide array binding signal intensity |
| --- | --- |
| APPPPPRRATPEKKP | 62 |

What follows are binders tested against CaAbp1-D2 in the same assay as above.
How it was run: as §1

| Binder | SPOT peptide array binding signal intensity |
| --- | --- |
| APPPPPRRATPEKKP | 58 |

What follows are binders tested against CaBbc1 in the same assay as above.
How it was run: as §1

| Binder | SPOT peptide array binding signal intensity |
| --- | --- |
| APPPPPRRATPEKKP | 368 |

What follows are binders tested against CaBem1-D1 in the same assay as above.
How it was run: as §1

| Binder | SPOT peptide array binding signal intensity |
| --- | --- |
| APPPPPRRATPEKKP | 1 |

Each binder was assayed against CaBzz1-D1 in the same assay as above.
How it was run: as §1

| Binder | SPOT peptide array binding signal intensity |
| --- | --- |
| APPPPPRRATPEKKP | 1050 |

Each binder was assayed against CaBzz1-D2 in the same assay as above.
How it was run: as §1

| Binder | SPOT peptide array binding signal intensity |
| --- | --- |
| APPPPPRRATPEKKP | 156 |

These binders were tested against CaCyk3 in the same assay as above.
How it was run: as §1

| Binder | SPOT peptide array binding signal intensity |
| --- | --- |
| APPPPPRRATPEKKP | 18.5 |

The binders below were run against CaFus1 in the same assay as above.
How it was run: as §1

| Binder | SPOT peptide array binding signal intensity |
| --- | --- |
| APPPPPRRATPEKKP | 52.5 |

These binders were tested against CaHof1 in the same assay as above.
How it was run: as §1

| Binder | SPOT peptide array binding signal intensity |
| --- | --- |
| APPPPPRRATPEKKP | 73 |

These binders were tested against CaHse1 in the same assay as above.
How it was run: as §1

| Binder | SPOT peptide array binding signal intensity |
| --- | --- |
| APPPPPRRATPEKKP | 3 |

The binders below were run against CaLsb1 in the same assay as above.
How it was run: as §1

| Binder | SPOT peptide array binding signal intensity |
| --- | --- |
| APPPPPRRATPEKKP | ≤ 0 |

Each binder was assayed against CaLsb4 in the same assay as above.
How it was run: as §1

| Binder | SPOT peptide array binding signal intensity |
| --- | --- |
| APPPPPRRATPEKKP | 1860 |

What follows are binders tested against CaMyo5 in the same assay as above.
How it was run: as §1

| Binder | SPOT peptide array binding signal intensity |
| --- | --- |
| APPPPPRRATPEKKP | 2.5 |

Each binder was assayed against CaNbp2 in the same assay as above.
How it was run: as §1

| Binder | SPOT peptide array binding signal intensity |
| --- | --- |
| APPPPPRRATPEKKP | 53 |

Each binder was assayed against CaRvs167 in the same assay as above.
How it was run: as §1

| Binder | SPOT peptide array binding signal intensity |
| --- | --- |
| APPPPPRRATPEKKP | 94.7 |

The binders below were run against CaRvs167-3 in the same assay as above.
How it was run: as §1

| Binder | SPOT peptide array binding signal intensity |
| --- | --- |
| APPPPPRRATPEKKP | 1 |

These binders were tested against CaSho1 in the same assay as above.
How it was run: as §1

| Binder | SPOT peptide array binding signal intensity |
| --- | --- |
| APPPPPRRATPEKKP | ≤ 0 |

The binders below were run against CaSla1-D1-D2 in the same assay as above.
How it was run: as §1

| Binder | SPOT peptide array binding signal intensity |
| --- | --- |
| APPPPPRRATPEKKP | 1170 |

What follows are binders tested against CaSla1-D3 in the same assay as above.
How it was run: as §1

| Binder | SPOT peptide array binding signal intensity |
| --- | --- |
| APPPPPRRATPEKKP | 3 |

The binders below were run against ScAbp1 in the same assay as above.
How it was run: as §1

| Binder | SPOT peptide array binding signal intensity |
| --- | --- |
| APPPPPRRATPEKKP | 69 |
